Inconclusive results are not listed. A call without a number means that no potency is given here. Calls of active or inactive are those of the source. Calls follow the shape of the dose curve; as a rule, active = well fitted cell-killing curve with a large enough effect; inconclusive = small, poorly fitted or top-dose-only effect; inactive = flat fitted curve, though single readings scatter.
Assay: Cell Viability - LYMP2-007 (AID 979);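 also: cells exposed to compound for 24 h before reading; nearly all actives have a fitted effect of over 60% in size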
Details: LYMP2-007 lymphoblastoid cell viability; series mostly up to 92.2 µM
In short: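 Cells are seeded at 2500 per well and rested 5 hr. Compounds are then added over a concentration series for 24 hr at 37 C. CellTiter-Glo is added for 30 min at room temperature before luminescence reading.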
Potency is read from the fitted curve at half-maximal effect.

Structure (SMILES)	Potency
O=C(O)C(Br)Br	inactive
Cc1ccc(OP(=O)(Oc2ccc(C)cc2)Oc2ccc(C)cc2)cc1	inactive
Oc1c(Cl)c(Cl)cc(Cl)c1Cl	inactive
Nc1ccc(Cc2ccc(N)c(Cl)c2)cc1Cl	inactive
Brc1ccc(Oc2ccc(Br)cc2Br)c(Br)c1	inactive
O=[N+]([O-])c1c(Cl)c(Cl)c(Cl)c(Cl)c1Cl	inactive
CN1CSC(=S)N(C)C1	31.6 µM (active)
ClCC(Cl)Cl	inactive
CC(C)Br	inactive
O=[N+]([O-])c1ccc(O)c([N+](=O)[O-])c1	inactive
CC(C)[N+](=O)[O-]	inactive
Cc1cc(-c2cc(C)c(N)c(C)c2)cc(C)c1N	inactive
Nc1cc(Cl)ccc1O	inactive
CCN(N=O)C(N)=O	inactive
N#CC(Cl)(Cl)Cl	inactive
CCCCC(CC)COC(=O)c1ccc(C(=O)OCC(CC)CCCC)c(C(=O)OCC(CC)CCCC)c1 (stereo not drawn)	inactive
Nc1c(Br)cc([N+](=O)[O-])cc1[N+](=O)[O-]	inactive
Cc1cc(C)cc(OP(=O)(Oc2cc(C)cc(C)c2)Oc2cc(C)cc(C)c2)c1	inactive

Structure (SMILES)	Potency
N#CC(Br)Br	39.8 µM (active)
O=C(O)C(Cl)Br (stereo not drawn)	inactive
COP(=S)(OC)SCn1nnc2ccccc2c1=O	inactive
Nc1ccc([N+](=O)[O-])cc1N	inactive
O=C(O)c1cccc(Cl)c1	inactive
Cc1cc(N=Nc2ccccc2C)ccc1N	inactive
OCCCCO	inactive
O=[N+]([O-])c1cc(Cl)c(Cl)c(Cl)c1	inactive
CC(C)(COCC1CO1)COCC1CO1 (stereo not drawn)	inactive
Cc1ccc2c(c1N)C(=O)c1ccccc1C2=O	inactive
COc1ccccc1N	inactive
CC(C)(C)OOC(=O)c1ccccc1	inactive
c1ccc(N=NNc2ccccc2)cc1	inactive
COC(C)(C)C	inactive
C(CCOCC1CO1)COCC1CO1 (stereo not drawn)	inactive
CN(C)c1ccc(N)cc1	50.1 µM (active)
O=[N+]([O-])/C=C/c1ccccc1	31.6 µM (active)

Assay: Cell Viability - LYMP2-008 (AID 980); also: nearly all actives have a fitted effect of over 60% in size
Details: LYMP2-008 lymphoblastoid cell viability, qHTS; series mostly up to 92.2 µM
In short: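 Cells seeded at 2500/well and rested 5 hr at 37 C; compounds added over a concentration range and incubated 24 hr at 37 C; CellTiter-Glo added, 30 min at room temperature; luminescence read and AC50 fitted with Hill model.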

Structure (SMILES)	Potency
O=C(O)C(Br)Br	inactive
Cc1ccc(OP(=O)(Oc2ccc(C)cc2)Oc2ccc(C)cc2)cc1	inactive
Oc1c(Cl)c(Cl)cc(Cl)c1Cl	inactive
Nc1ccc(Cc2ccc(N)c(Cl)c2)cc1Cl	inactive
Brc1ccc(Oc2ccc(Br)cc2Br)c(Br)c1	inactive
O=[N+]([O-])c1c(Cl)c(Cl)c(Cl)c(Cl)c1Cl	inactive
CN1CSC(=S)N(C)C1	39.8 µM (active)
ClCC(Cl)Cl	inactive
CC(C)Br	inactive
O=[N+]([O-])c1ccc(O)c([N+](=O)[O-])c1	inactive
CC(C)[N+](=O)[O-]	inactive
CCCC[N+](=O)[O-]	inactive
Cc1cc(-c2cc(C)c(N)c(C)c2)cc(C)c1N	inactive
Nc1cc(Cl)ccc1O	inactive
CCN(N=O)C(N)=O	inactive
N#CC(Cl)(Cl)Cl	inactive
CCCCC(CC)COC(=O)c1ccc(C(=O)OCC(CC)CCCC)c(C(=O)OCC(CC)CCCC)c1 (stereo not drawn)	inactive
O=C(O)C(Br)CBr (stereo not drawn)	inactive

Structure (SMILES)	Potency
Nc1c(Br)cc([N+](=O)[O-])cc1[N+](=O)[O-]	inactive
Cc1cc(C)cc(OP(=O)(Oc2cc(C)cc(C)c2)Oc2cc(C)cc(C)c2)c1	inactive
O=C(O)C(Cl)Br (stereo not drawn)	inactive
COP(=S)(OC)SCn1nnc2ccccc2c1=O	inactive
Nc1ccc([N+](=O)[O-])cc1N	inactive
O=C(O)c1cccc(Cl)c1	inactive
Cc1cc(N=Nc2ccccc2C)ccc1N	inactive
OCCCCO	inactive
O=[N+]([O-])c1cc(Cl)c(Cl)c(Cl)c1	inactive
CC(C)(COCC1CO1)COCC1CO1 (stereo not drawn)	inactive
Cc1ccc2c(c1N)C(=O)c1ccccc1C2=O	inactive
COc1ccccc1N	inactive
CC(C)(C)OOC(=O)c1ccccc1	inactive
c1ccc(N=NNc2ccccc2)cc1	inactive
COC(C)(C)C	inactive
C(CCOCC1CO1)COCC1CO1 (stereo not drawn)	inactive
CN(C)c1ccc(N)cc1	50.1 µM (active)

Assay: Cell Viability - LYMP2-010 (AID 981);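 also: cells exposed to compound for 24 hours at 37 °C; nearly all actives have a fitted effect of over 55% in size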
Details: LYMP2-010 lymphoblastoid cell viability, qHTS; series mostly up to 92.2 µM
In short: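 Steps: seed 2500 LYMP2-010 cells per well; incubate 5 hr at 37 C; add compound; incubate 24 hr at 37 C; add CellTiter-Glo, wait 30 min at room temperature; read luminescence. Concentration-response fitted to Hill equation for AC50.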

Structure (SMILES)	Potency
O=C(O)C(Br)Br	inactive
Cc1ccc(OP(=O)(Oc2ccc(C)cc2)Oc2ccc(C)cc2)cc1	inactive
Oc1c(Cl)c(Cl)cc(Cl)c1Cl	inactive
CN(C)c1ccc(N(C)C)cc1	50.1 µM (active)
Brc1ccc(Oc2ccc(Br)cc2Br)c(Br)c1	inactive
CN1CSC(=S)N(C)C1	20 µM (active)
ClCC(Cl)Cl	inactive
C=CC(=O)OCCO	50.1 µM (active)
CC(C)Br	inactive
O=[N+]([O-])c1ccc(O)c([N+](=O)[O-])c1	inactive
CCCC[N+](=O)[O-]	inactive
Cc1cc(-c2cc(C)c(N)c(C)c2)cc(C)c1N	inactive
N#CC(Cl)(Cl)Cl	inactive
O=C(O)C(Br)CBr (stereo not drawn)	inactive
Cc1cc(C)cc(OP(=O)(Oc2cc(C)cc(C)c2)Oc2cc(C)cc(C)c2)c1	inactive
COP(=S)(OC)SCn1nnc2ccccc2c1=O	inactive
O=C(O)c1cccc(Cl)c1	inactive
Cc1cc(N=Nc2ccccc2C)ccc1N	inactive
OCCCCO	inactive
O=[N+]([O-])c1cc(Cl)c(Cl)c(Cl)c1	inactive
CC(C)(COCC1CO1)COCC1CO1 (stereo not drawn)	inactive
Cc1ccc2c(c1N)C(=O)c1ccccc1C2=O	inactive
COc1ccccc1N	inactive
CC(C)(C)OOC(=O)c1ccccc1	inactive
c1ccc(N=NNc2ccccc2)cc1	inactive
COC(C)(C)C	inactive
CN(C)c1ccc(N)cc1	50.1 µM (active)
O=[N+]([O-])/C=C/c1ccccc1	50.1 µM (active)
